Potency and affinity values are given separately. Calls of active or inactive are those of the source.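 The calls were made as follows: active = falling luciferase signal whose fitted half-maximal concentration is at most twice the top tested dose; inconclusive = flat inhibition between 30 and 70% or a poor curve fit; inactive = the rest.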
Test: off-target signal loss in HeLa-CEM21 co-culture – HeLa F-luc CTL cells, cherry-picked, counter-screen for HIV-1 Env fusion inhibitor project, dose response (AID 652040);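 also: more negative values mean stronger loss of luciferase signal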
Conditions: HeLa-F-luc CTL cells with CEM21, firefly luciferase counterscreen; series mostly up to 35 µM

Compound	outcome
O=C(Nc1nc(-c2ccc3c(c2)OCO3)cs1)c1ccncc1	inactive
Cc1ccccc1S(=O)(=O)NC(=O)C1(C)CCN1C(=O)CCc1ccc(Cl)cc1Cl (stereo not given)	inactive
COc1ccc(NS(=O)(=O)c2ccc3c(c2)OCCO3)cc1OC	inactive
CCOc1ccc(C(=O)C2CCN(CC(=O)Nc3ccccc3N3CCOCC3)CC2)cc1	inactive
CC(=O)c1c(C)[nH]c(C(=O)OCC(=O)Nc2c(C)cccc2C)c1C	inactive
O=C(NNS(=O)(=O)c1ccc(F)cc1F)C1Cc2c(ccc3ccccc23)O1 (stereo not given)	inactive
O=S(=O)(NC1CC1)c1ccc(S(=O)(=O)N2CCCc3ccccc32)cc1	inactive
CSc1ccc(CN(C)C(=O)c2cccc(S(=O)(=O)N3CCN(Cc4ccccc4)CC3)c2)cc1	inactive
Cc1ccc(S(=O)(=O)NCC(=O)OCC(=O)NCc2ccc3c(c2)OCO3)cc1	inactive
Cc1cc(Cl)c(S(=O)(=O)N2CCSCC2)cc1OCC(=O)NC1CCCCC1	inactive
COc1ccc(-c2cc(C(=O)NNC(=S)NC(=O)c3c(-c4ccccc4)noc3C)[nH]n2)cc1	inactive
Cc1cccc(N2CCN(C(=O)CCCSc3nc4ccccc4[nH]3)CC2)c1C	inactive
CC(Cl)=CCn1c(NCCc2ccccc2)nc2c1c(=O)n(C)c(=O)n2C	inactive
CC(C)(C)OC(=O)N1CCc2onc(-c3ccc(Br)cc3)c2C1=O	inactive
O=C(c1ccccc1)N1CCC(c2nc(-c3ccc(S(=O)(=O)NCC4CCCO4)cc3)no2)CC1 (stereo not given)	inactive
O=C(NCCCN1CCc2ccccc2C1)Nc1ccc(Cl)cc1	inactive
Cc1onc(-c2ccccc2)c1C(=O)NC(=S)NNC(=O)c1ccc(O)cc1	inactive
COc1cccc(CNc2nc(NCc3ccccc3OC)nc3ccsc23)c1	inactive
CCCCOCCCNc1ncnc2c1[nH]c1ccccc12	inactive
CN(C(=O)c1cccc(NC(=O)Cc2cccc(NC(=O)C3CCCN(C(=O)C4CCC4)C3)c2)c1)C1CCC1 (stereo not given)	inactive

Compound	outcome
Cc1ccc(Cn2ncc3c(N4CCN(Cc5ccc(Cl)cc5)CC4)ncnc32)cc1	inactive
Cc1ccc(S(=O)(=O)N(C)c2ccc(C(=O)N3CCN(Cc4ccc5c(c4)OCO5)CC3)cc2)cc1	inactive
CC(=O)c1c(C)[nH]c(C(=O)OCC(=O)Nc2ccc(Cl)c(S(=O)(=O)N(C)C)c2)c1C	inactive
CC1(C(=O)NCc2ccc3c(c2)OCO3)CCN1Cc1csc2ccccc12 (stereo not given)	inactive
CN1C(=O)C2(c3ccccc31)N(C)CC(c1ccccc1)C21SC(=S)N(Cc2ccco2)C1=O (stereo not given)	inactive
Clc1ccc2c(c1)C(C1=NCCN1)c1ccccc1CS2 (stereo not given)	inactive
CCOc1ccc(NC2c3ccccc3C(=O)N2Cc2ccco2)cc1 (stereo not given)	inactive
CCOC(=O)[C@@H]1[C@H]2COc3cc(OC)ccc3[C@H]2N2C(=O)N(c3cccc(F)c3)C(=O)[C@@]12C	inactive
CCN(C1CCCCC1)S(=O)(=O)c1ccc(S(=O)(=O)NCc2ccncc2)cc1	inactive
COCCCNC(=O)c1sc2ncnc(N3CCc4ccccc4C3)c2c1C	inactive
Cc1nc2ccc(NC(=O)c3cc(S(=O)(=O)N(C)c4ccccc4)ccc3Cl)cc2s1	inactive
COc1ccccc1OCC(=O)c1[nH]c(C)c(C(C)=O)c1C	inactive
O=C(c1cccc(S(=O)(=O)N2CCN(c3ccccc3)CC2)c1)N1CCCC(C(F)(F)F)C1 (stereo not given)	inactive
O=C(CCNC(=O)c1ccc(Br)cc1)NNC(=O)COc1ccccc1F	inactive
c1ccc2c(c1)CCN(c1ncnc3c1[nH]c1ccccc13)C2	inactive
CCOC(=O)[C@@H]1[C@H]2COc3cc(OC)ccc3[C@H]2N2C(=O)N(c3ccc(C(F)(F)F)cc3)C(=O)[C@]12C	inactive
CCCCOc1ccc(S(=O)(=O)Nc2cccnc2)cc1	inactive
COc1ccc(S(=O)(=O)N2CCCCC2)cc1NC(=O)CN(Cc1ccco1)Cc1ccco1	inactive
CC(=O)OC1c2ccccc2C(=O)N1c1ccccc1C (stereo not given)	inactive
Cc1ccc(NC(=O)c2ccc(OCC3CCCO3)cc2)cc1Cl (stereo not given)	inactive
